Screening data (PubChem)
NALP3 yeast inh = NALP3 inflammasome inhibitors in reconstituted yeast, primary screen, luminescence, uHTS; 0.39% of 330,000 active; Yeast reconstituted NLRP3/ASC/caspase-1, beta-gal luminescence, 24 h; AID 2825, 2010; inhibition, % at 10 µM;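 active = inhibition of 50% or more; inactive = inhibition below 50%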;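 also: plate controls were induced DMSO wells for no effect and uninduced yeast grown without galactose for full effect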
PfHsp90 set2 = growth inhibition of PfHsp90-expressing yeast, primary screen, antimalarial PfHsp90 inhibitor project, S. cerevisiae, BacTiter-Glo luminescence, single point, set 2; AID 504621, 2011; inhibition, % at 9.4 µM; 0.32% of 310,000 active; BacTiter-Glo ATP, 48 h; yeast lacking PDR1 and PDR3 efflux regulators;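 active = every replicate shows inhibition above about 80%, whatever the replicate mean, limit read from the data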;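 also: 0% = DMSO neutral controls and 100% = 20 µM radicicol positive controls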
SKKanGAS inh = S. pyogenes SKKanGAS growth inhibitors in kanamycin, primary screen, streptokinase expression inhibitor project, SKKanGAS strain, BacTiter-Glo luminescence. 6 h. inhibition, % at 7.5 µM. 1.3% of 300,000 active. AID 1662, 2009;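 active = mean replicate score, as percent of positive control median, at least 50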;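 also: strain carries kanamycin resistance gene driven by streptokinase promoter and grows in 40 µg/ml kanamycin; loss of luminescence reflects streptokinase promoter inhibition or plain growth inhibition; 0% = median of DMSO wells and 100% = positive control at its reference dose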
TIM10 inh = growth inhibitors of isogenic TIM10 control yeast, primary screen, counter-screen for tim10-1 yeast inhibitor project, luminescence, uHTS. 1.4% of 330,000 active. S. cerevisiae TIM10 strain growth, BacTiter-Glo luminescence, 24 h. AID 463195, 2010. inhibition, % at 10 µM;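 active = inhibition of 40% or more at the single tested concentration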;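 also: wild-type TIM10 isogenic control strain grown at permissive 25 °C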
tim10-1 inh = growth inhibitors of tim10-1 mutant yeast, primary screen, luminescence, uHTS. 2.2% of 330,000 active. S. cerevisiae tim10-1 ts strain growth, BacTiter-Glo, 24 h. AID 463190, 2010. inhibition, % at 20 µM;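 active = inhibition of at least 40%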;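 also: mutant grown at 25 °C; 0% = DMSO wells with yeast and 100% = wells holding no yeast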
tim23-1 inh = growth inhibitors of tim23-1 mutant yeast, primary screen, luminescence, uHTS. S. cerevisiae tim23-1 growth, BacTiter-Glo luminescence, 24 h. inhibition, % at 20 µM. 1.3% of 330,000 active. AID 463212, 2010;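 active = growth inhibition of the mutant yeast at or above 50%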;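 also: temperature-sensitive mutant grown at 25 °C; plate controls were DMSO-treated mutant yeast for no effect and medium wells lacking yeast for full effect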
tim23-1 confirm = tim23-1 mutant yeast growth inhibitors, confirmation, luminescence, single concentration; shares compounds with tim23-1 inh; S. cerevisiae tim23-1 growth, BacTiter-Glo luminescence, 24 h; inhibition, % at 20 µM; 83% of 4,400 active; AID 463218, 2010;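 active = inhibition above about 39% in either of two replicate wells at 20 µM, limit read from the data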;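 also: temperature-sensitive tim23-1 mutant grown at 25 °C; 0% = DMSO wells with yeast and 100% = medium wells without yeast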
* = called active by the depositor; . = not tested or not shown. This is a sample that favours compounds with a hit; in the whole collection about 4.6% have one here.

SMILES	NALP3 yeast inh	PfHsp90 set2	SKKanGAS inh	TIM10 inh	tim10-1 inh	tim23-1 inh	tim23-1 confirm
CCOc1ccccc1N1CCN(C(=S)NCc2ccc(Cl)cc2)CC1	9	-24	-2	35	39	55*	46*
COc1ccccc1[C@@H]1C(c2ccccc2)=NN(c2ccc(Br)cc2)[C@H]1C(=O)N1CCOC1=O	.	-16	.	14	21	53*	27
CCn1cnc2cc(NCc3ccc(Br)cc3)ccc21	43	.	21	20	19	53*	66*
O=C(Nc1cccc(NC(=O)c2ccc(-c3cccc(Br)c3)o2)c1)c1ccco1	17	16	41	19	-47	60*	43*
O=C(OCC(=O)N1CCc2ccccc21)c1ccc([N+](=O)[O-])o1	10	-6	.	-47	15	70*	73*
Cc1ccc(N=Cc2cc(Cl)cc(Cl)c2O)nc1	5	-34	-1	10	8	66*	76*
CCCCC(=O)NC(c1ccccc1Cl)c1ccc2cccnc2c1O (stereo not given)	18	58	69*	-47	-2	53*	49*
NS(=O)(=O)c1ccc(N=Nc2ccc(O)c3ncccc23)cc1	37	40	11	6	19	30	.
Cc1nn(C)cc1S(=O)(=O)N1CCN(c2ccccc2F)CC1	2	7	5	10	10	11	.
COc1ccccc1N1C(=O)[C@@H]2C(C(=O)CN3C(=O)c4ccccc4C3=O)=NN[C@@H]2C1=O	6	.	-6	3	6	5	.
Cc1cccc(NS(=O)(=O)c2ccc3c(c2)oc(=O)n3C)c1C	8	-1	-3	0	-5	95*	20
O=C(Nc1ccc(Br)c(Cl)c1)c1ccco1	12	-7	-5	36	28	62*	72*
S=c1[nH]cc(-c2ccc(Cl)cc2)n1Cc1ccccc1	39	-2	4	21	29	-14	.
CN1C(=O)/C(=C\c2ccco2)N=C1c1ccc(Cl)cc1Cl	0	0	-1	30	20	71*	44*
O=C(N/N=C/c1cc(Br)cs1)c1c[nH]c2ccccc12	29	14	7	12	14	60*	71*
C(/CCc1ccccc1)=N\Nc1nc2ccccc2[nH]1	1	-45	4	-3	0	-10	.
Cc1ccc([C@H]2C(C(=O)O)=CC[C@@H](c3cccs3)N2S(=O)(=O)c2ccc(C)cc2)cc1	2	16	.	12	9	12	.
CCc1nc(Nc2cccc(O)c2)c2oc3ccccc3c2n1	16	5	10	29	9	60*	46*
CCc1ccc(CNC(=O)CCn2ccc3cc(S(=O)(=O)N4CCCC4)ccc32)cc1	3	-32	4	2	9	14	.
c1ccc(-c2ccnc3nc(N4CCN(c5ccccc5)CC4)nn23)cc1	16	-89	-2	30	17	51*	37
COC(=O)C1=C(C)NC2=C(C(=O)CC(C)(C)C2)C1c1cnn(C)c1C (stereo not given)	-6	-75	-4	13	5	3	.
CN(C#N)c1nc(Cl)nc(Nc2cccc(Cl)c2)n1	10	11	7	13	40	69*	-55
S=c1[nH]nc(COc2ccc(Cl)cc2)n1-c1ccc(Cl)cc1	13	32	10	36	27	51*	41*
Cc1cccc(OCC(=O)N(Cc2ccco2)c2c(N)n(Cc3ccccc3)c(=O)[nH]c2=O)c1	5	28	.	8	-2	51*	23
Cc1nn(-c2ccccc2)c(OC(=O)c2cccs2)c1S(=O)(=O)c1ccccc1	3	-22	3	31	29	58*	51*
SMILES	NALP3 yeast inh	PfHsp90 set2	SKKanGAS inh	TIM10 inh	tim10-1 inh	tim23-1 inh	tim23-1 confirm
COc1cccc(/C=C/C(=O)OCC(=O)Nc2cccc(S(=O)(=O)N(C)C)c2)c1	11	-1	-7	11	24	22	.
CC(C)c1ccc(/C=C/C(=O)NC(=S)NN2CCOCC2)cc1	10	5	.	27	29	54*	36
O=C(Nc1ccc(C(F)(F)F)cc1)N1CCN(c2ccnc3cc(Cl)ccc23)CC1	19	-2	53*	24	16	51*	46*
COCCN1C(=O)N[C@@H](CCc2ccccc2)[C@H](C(=O)OC)[C@H]1C	7	-12	9	-5	14	-1	.
CC(CCc1ccccc1)NC(=O)CN1C(=O)NC2(CCCCC2C)C1=O (stereo not given)	3	-1	.	-2	-3	3	.
O=C(Nc1ccc(F)c(Cl)c1)C1CC2CCC1C2 (stereo not given)	-5	-24	-16	37	22	61*	68*
CC(C)(C)SCCNC(=O)c1ccc(Cl)c([N+](=O)[O-])c1	34	102*	-12	9	34	53*	29
COc1cc(OC)cc(C(=O)Nc2nc(CC(=O)NCc3ccc(F)cc3)cs2)c1	14	8	12	-9	2	8	.
O=C(c1cccs1)N1CCN(c2cc(Cl)ccc2Cl)CC1	-1	-7	10	15	38	50	37
CNC(=S)N/N=C/c1ccc(-c2ccc(C(=O)O)cc2)o1	2	59	28	28	31	50*	44*
CN1CCN(c2ccc(NC(=S)NC(=O)c3cccc4ccccc34)cc2)CC1	24	23	5	3	-3	-3	.
CS(=O)(=O)NNC(=O)c1sccc1OCc1ncc(C(F)(F)F)cc1Cl	6	12	-3	-11	1	0	.
O=C(NCc1cccs1)c1cc(-c2ccccc2)nc2ccccc12	11	16	3	5	-14	12	.
CC(NC(=S)NC(=O)c1cccs1)c1ccccc1 (stereo not given)	16	-21	.	29	24	52*	45*
COc1ccc(C2Nc3cccc4cccc(c34)N2)cc1Br	11	-2	-3	26	23	56*	55*
Cc1cc(C)n(-c2ccc(NC(=O)C3CCCCN3C(=O)c3cc(C)oc3C)cc2)n1 (stereo not given)	6	10	5	19	9	17	.
Cc1ccc(C(=O)N(CC#N)CC#N)cc1C	14	6	-11	-1	-19	-6	.
